Compound activity: PubChem, several laboratories
GLD-1 TGE inh – GLD-1/TGE RNA complex disruptors, primary screen, biochemical, fluorescence polarization | 0.44% of 320,000 active | Female germline-specific tumor suppressor gld-1 (Caenorhabditis elegans), Q17339 | purified GLD-1 + fluorescein TGE RNA | inhibition, % at 5.96 µM;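 active = percent inhibition above a per-plate cutoff, the plate mean of test compounds plus 3 SD, cut at about 30% in these data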;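 note: 0% = DMSO wells with GLD-1 and probe and 100% = wells lacking GLD-1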
Bcl-xL primary – inhibitors of human Bcl-xL, primary screen, biochemical, fluorescence polarization, HTS | Bcl-2-like protein 1 (Homo sapiens), Q07817 | GST-Bcl-xL / FITC-Bim BH3 peptide fluorescence polarization | inhibition, % at 10.9 µM | 0.7% of 320,000 active;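 active = inhibition above the mean of all tested compounds plus 3 SD, cutoff set per campaign, cut at about 30% in these data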;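 note: 0% = DMSO wells and 100% = unlabeled Bim-BH3 peptide competitor; inhibitors lower millipolarization by displacing the labeled peptide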
Mcl1-Noxa inh – Mcl-1/Noxa binding inhibitors, primary screen, biochemical, TR-FRET, 1536-well | TR-FRET Mcl-1/Noxa peptide binding, 2 h | inhibition, % at 21.7 µM | 1.5% of 220,000 active;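 active = compounds that cut the protein-peptide binding signal by more than 50% relative to plate controls in a single-dose test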;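 note: His-tagged Mcl-1 with rhodamine Noxa BH3 peptide and terbium anti-His antibody; 0% = Mcl-1 plus Noxa peptide wells and 100% = peptide-only wells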
Target sequence (Q07820 whole entry, looked up): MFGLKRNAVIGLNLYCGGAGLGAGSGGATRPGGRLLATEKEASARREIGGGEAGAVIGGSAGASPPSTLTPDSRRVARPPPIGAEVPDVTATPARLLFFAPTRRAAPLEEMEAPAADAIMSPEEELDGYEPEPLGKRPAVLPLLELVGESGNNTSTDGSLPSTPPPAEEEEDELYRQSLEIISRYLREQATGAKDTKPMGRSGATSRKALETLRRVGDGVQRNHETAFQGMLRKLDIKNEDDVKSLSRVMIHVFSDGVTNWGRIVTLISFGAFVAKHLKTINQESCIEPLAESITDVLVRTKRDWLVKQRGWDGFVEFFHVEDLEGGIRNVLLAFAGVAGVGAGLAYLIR
MCL1 BIM primary – inhibitors of MCL1 binding to BIM-BH3, primary screen, biochemical, fluorescence polarization | GST-MCL1 / FITC-Bim-BH3 fluorescence polarization | inhibition, % at 10.9 µM | 0.68% of 320,000 active | AID 2057, 2009;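 active = inhibition above the mean inhibition of all tested compounds plus 3 SD, set per campaign, cut at about 40% in these data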;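 note: 0% = DMSO wells and 100% = unlabeled Bim-BH3 peptide control; higher means more loss of mP so more displacement of Bim peptide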
Mcl-1 Bim block – inhibitors of Bim peptide binding to Mcl-1, primary screen, biochemical, bead-based flow cytometry, multiplex; Induced myeloid leukemia cell differentiation protein Mcl-1 (Homo sapiens), Q07820; Bim peptide-Mcl-1 binding; inhibition, % at 10 µM; 0.1% of 190,000 active; AID 1009, 2008; in the data active = inhibition above about 40%;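 note: 0% = no compound tracer wells and 100% = peptide blocker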
Mcl1 Bid PPI – Mcl-1/Bid binding inhibitors, primary screen, biochemical, TR-FRET, 1536-well; TR-FRET Mcl-1/Bid-Dy647 peptide binding; AID 1021, 2008; 0.97% of 220,000 active; inhibition, % at 21.7 µM;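 active = compounds that cut the binding signal by more than half at the single screening dose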;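 note: His-tagged Mcl-1 with europium anti-His antibody binding Bid BH3 peptide; 0% = Mcl-1 plus peptide wells and 100% = peptide-only wells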
* hit, by the source's call; . = no result given. An excerpt weighted towards active compounds, which were near 2.3% of everything screened.

SMILES | GLD-1 TGE inh | Bcl-xL primary | Mcl1-Noxa inh | MCL1 BIM primary | Mcl-1 Bim block | Mcl1 Bid PPI
COc1ccc(C(=O)Nc2ccc(N3CCCC3)cc2)cc1 | -7 | 15 | 86* | 12 | -2 | -47
COc1cc(O)oc1C=Nc1ccc(C(F)(F)F)cc1 | 0 | 1 | 64* | -5 | -2 | -46
O=C(O)CSCC(=O)Nc1ccc(-c2nc3ccccc3s2)cc1 | -6 | 8 | 56* | 1 | . | -10
O=C(Cc1ccccc1)NC1CCSc2ccccc21 (stereo unspecified) | -2 | 1 | . | -12 | . | .
CC1(C)Cc2c(C#N)c(N3CCN(C(=O)c4ccccc4Cl)CC3)nc(-c3ccco3)c2CS1 | 13 | 33* | 46 | 43* | 0 | -21
CCOc1ccc(N)c(SSc2cc(OCC)ccc2N)c1 | 0 | 1 | . | 15 | . | .
Cc1cc(/C=C2\C(=N)N3N=C(c4ccco4)SC3=NC2=O)c(C)n1Cc1ccccc1 | -4 | -2 | 63* | 2 | . | -54
Cc1ccc2sc(N(CCN(C)C)C(=O)c3ccc(S(=O)(=O)N4CC(C)OC(C)C4)cc3)nc2c1C (stereo unspecified) | 0 | 2 | . | 2 | . | .
Cc1ccc(-n2c(C)cc3c2CCCC3=O)cc1 | 17 | 31* | 2 | 34 | 5 | -44
N#CC1=C(S)N(c2ccccc2)C(c2ccc(-c3cc(Cl)ccc3Cl)o2)NC1=O (stereo unspecified) | 3 | -11 | 76* | -8 | -4 | -32
Cc1nnc(N2C(=O)C(O)=C(C(=O)c3ccco3)C2c2ccc(C(C)C)cc2)s1 (stereo unspecified) | 40* | 40* | 26 | 37 | -2 | -1
O=C(N=c1ccn(-c2nc3ccccc3nc2NS(=O)(=O)c2ccccc2)cc1)c1cccs1 | 15 | 17 | -238 | 17 | -2 | -274
COC(=O)c1ccc(/C=N/NC(=O)c2ccc3nc[nH]c3c2)cc1 | -5 | 9 | . | 7 | . | .
CCCCOC(=O)Nc1ccc(C(N)=O)cc1 | -9 | 7 | 12 | 2 | -6 | -6
COc1cc(SC)ccc1C(=O)Nc1cccc(S(=O)(=O)NC2=NCCCCC2)c1 | 165* | 5 | . | 2 | . | .
O=C(O)CC(NC(=O)COc1ccc(Cl)cc1Cl)C(=O)O (stereo unspecified) | 5 | 10 | 20 | 14 | -2 | 72*
CCC1(c2ccccc2)NC(=O)N(CC(=O)NCc2ccccc2OC)C1=O (stereo unspecified) | 7 | -2 | . | -6 | . | .
Cc1nnc(N2C(=O)C(O)=C(C(=O)c3ccco3)C2c2ccc(F)cc2)s1 (stereo unspecified) | 45* | 33* | 21 | 27 | 1 | -8
O=[N+]([O-])c1cc(/C=N/n2c(-c3cccnc3)n[nH]c2=S)ccc1Cl | 1 | -42 | 70* | 0 | 0 | -25
Cc1cccc(OCC(=O)Nc2ccccc2C(=O)N2CCOCC2)c1 | 0 | 2 | 59* | 4 | -3 | -30
O=C(O)CC12CSc3[nH]c(=O)sc3C1c1ccccc1OC2=O (stereo unspecified) | 5 | 1 | -4 | 7 | 0 | 66*
Cc1ccc(NC(=O)NCC(c2ccccc2)N(C)C)cc1 (stereo unspecified) | -2 | 5 | . | 1 | . | .
CC(C)(C)c1nc2ccccc2c2nnc(SCC(=O)Nc3nccs3)n12 | -3 | 2 | 18 | 2 | 1 | -7
COc1cccc(C(=O)NC2C(=O)N3C(C(=O)O)=C(COC(C)=O)CSC23)c1 (stereo unspecified) | 6 | 9 | . | 21 | . | .
COCCOC(=O)C1=C(C)NC(=O)NC1c1c(Cl)nc2c(C)cccn2c1=O (stereo unspecified) | 8 | 32* | 8 | 35 | -15 | -23
